# Glioma ERSR ind – ER stress response induction in glioma | U87-MG GRP78 promoter luciferase reporter, 16 h | Potency, µM, inactives show at the highest dose activation, hits mostly activators | 0.02% of 420,000 active; note: series mostly up to about 76 µM; % of control where 0% means no effect; nearly all actives have a fitted effect of over 35% in size
#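 ERSR induction read as luciferase luminescence (Bright-Glo, 10 min at room temperature) in stably transfected human U87-MG glioma cells exposed to compounds for 16 h, using GRP78 as sensor.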
# GLP1R ag – agonists of human GLP-1 receptor; 0.007% of 380,000 active; P43220; AID 624172; Potency, µM (doses to about 45.6 µM), for inactives: at the highest dose activation, hits mostly activators; HEK293 GLP-1R CRE-luciferase, luminescence, 4-6 h; cells express a hypersensitive GLP-1R form; note: % of control where 0% means no effect
# 12-LOX inh – ALOX12 (human) lipoxygenase inhibition | P18054 | purified 12hLO, xylenol orange hydroperoxide absorbance | Potency, µM (doses to about 108 µM), without a hit: at the highest dose activity change, negative = inhibition, actives largely listed as inhibitors | 1.1% of 580,000 active | AID 1671190; note: % is set by controls: 0 for no effect and ±100 for the full control effect
#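 Hydroperoxide product was detected by ferrous iron/xylenol orange as the 573 to 405 nm absorbance ratio. Arachidonic acid at 40 uM (final) was turned over for 30 min at room temperature by 150 nM human 12hLO, pH 7.0 Hepes buffer, after 15 min compound preincubation.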
# GLS inhibitor – inhibitors of human glutaminase (GLS). 0.21% of 410,000 active. GLS enzymatic activity, qHTS titration. Potency, µM (series often up to 45.5 µM), for the others: top-dose activity change, negative = inhibition, actives largely listed as inhibitors. O94925; note: % is set by controls: 0 for no effect and ±100 for the full control effect
# Target sequence (O94925 whole entry, looked up): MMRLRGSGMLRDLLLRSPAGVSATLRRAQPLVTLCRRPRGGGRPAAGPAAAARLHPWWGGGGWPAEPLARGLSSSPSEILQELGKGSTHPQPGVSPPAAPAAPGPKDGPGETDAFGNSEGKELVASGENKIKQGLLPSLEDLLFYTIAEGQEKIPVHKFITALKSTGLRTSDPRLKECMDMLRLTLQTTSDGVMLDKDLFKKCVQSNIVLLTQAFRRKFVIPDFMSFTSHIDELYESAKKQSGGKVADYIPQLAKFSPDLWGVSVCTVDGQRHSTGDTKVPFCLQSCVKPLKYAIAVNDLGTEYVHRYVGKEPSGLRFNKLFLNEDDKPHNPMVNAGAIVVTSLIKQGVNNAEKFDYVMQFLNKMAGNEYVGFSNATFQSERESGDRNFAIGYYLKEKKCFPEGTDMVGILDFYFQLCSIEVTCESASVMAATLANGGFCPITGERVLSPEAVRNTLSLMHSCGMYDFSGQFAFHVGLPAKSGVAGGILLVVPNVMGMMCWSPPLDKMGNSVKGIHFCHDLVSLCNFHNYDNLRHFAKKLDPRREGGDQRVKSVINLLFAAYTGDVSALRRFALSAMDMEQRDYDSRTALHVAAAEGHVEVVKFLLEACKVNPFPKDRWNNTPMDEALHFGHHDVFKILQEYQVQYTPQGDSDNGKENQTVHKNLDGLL
#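 Human kidney-isoform GLS in 45 mM KH2PO4 pH 8.2, 0.02% Tween-20, with compound, started with 1mM L-Glutamine (added stock). Glutamate oxidase/HRP/Amplex red coupled fluorescence read at start and after 30 min at RT.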
# GLP1R inv ag – acts as inverse agonist at human GLP-1 receptor | 1.6% of 410,000 active | HEK293 GLP-1R CRE-luciferase, luminescence, 24 h; GLP-1R form is constitutively active | Potency, µM (doses to about 38.3 µM), for inactives: at the highest dose activity change, negative = inhibition, actives largely listed as inhibitors | P43220; note: % is set by controls: 0 for no effect and ±100 for the full control effect; nearly all actives have a fitted effect of over 55% in size
#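 Inverse agonism was detected as reduced cAMP-driven luciferase luminescence after 24 h compound treatment. The cells were HEK293 clones expressing constitutively active human GLP-1R with the reporter. Reporter-only and GPR119 cell lines served as counterscreen controls.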
# PTHR1 agonist – activates the human parathyroid hormone receptor PTHR1; Q03431; HEK293 GP2 PTHR1 cells, GloSensor cAMP luminescence, 1 h; Potency, µM (top dose mostly 115 µM), without a hit: at the highest dose activation, most hits filed as activators; 0.075% of 410,000 active; note: nearly all actives have a fitted effect of over 55% in size
#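 HEK-293-derived GP2 cells expressing PTHR1 and a GloSensor cAMP reporter, 3,000/well, plated overnight, given luciferin plus IBMX (each 0.5 mM as added) for 1 h at 37 °C, then compound for 1 h at 37 °C. Luminescence was read after 15 min at room temperature.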
# * = called active by the depositor; i = inactive; u = inconclusive; x = not tested or not shown; [ ] = remark or other dose. Only some compounds are listed: those with a hit (about 2.3% of all), similar ones and a draw of the others. Calls come from the whole dose curve; as a rule, active = well fitted curve in the direction sought with a large enough effect; inconclusive = small, poorly fitted or top-dose-only effect, or another doubt; inactive = no such curve, though single readings can be large; an effect the other way counts as inactive or inconclusive. Potency is the fitted concentration of half-maximal effect.
SMILES,Glioma ERSR ind,GLP1R ag,12-LOX inh,GLS inhibitor,GLP1R inv ag,PTHR1 agonist
CC(C)(C)c1ccc(CN(Cc2ccccc2)C(c2ccccn2)c2nnnn2C(C)(C)C)cc1 (stereo unspecified),-3.9%,-10.8%,u,-20.2%,3.16µM*,-15.5%
CNC(=O)[C@@H](c1ccc(Cl)cc1)N1CCC[C@H]1C(=O)NCCN1CCCC1,x,x,0.2%,x,x,x
CC(=O)c1c(C)nn(CC(=O)NC2CCCN(Cc3ccc(CC(C)C)cc3)C2)c1C (stereo unspecified),-14.6%,4.1%,6.0%,3.0%,11.2µM*,-21.5%
O=C(Nc1cccc2cnccc12)c1cccc(S(=O)(=O)N2CCCCCC2)c1,x,x,-5.1%,x,x,x
CCCc1noc(-c2ccn3c(CNC(=O)c4ccccc4F)nnc3c2)n1,x,x,50.1µM*,x,x,x
COc1ccccc1NC(=O)C(C)N(C)CCOc1ccccc1 (stereo unspecified),-1.4%,17.1%,-32.9%,-2.0%,11.2µM*,-23.9%
CCCOC(=O)c1cccc(NC(=O)c2c(-c3ccccc3Cl)noc2C)c1,2.4%,x,-12.3%,-9.3%,8.91µM*,-80.0%
COc1ccc(Nc2ccccc2NC(=O)c2ccccc2Br)cc1,-3.6%,6.7%,-14.5%,10µM*,u,-31.9%
CCCC(NC(C)C(=O)O)C(=O)OCC (stereo unspecified),x,x,-13.1%,x,x,x
COc1cc(CN2CCNC(=O)C2CC(=O)NCCC2=CCCCC2)cc(OC)c1 (stereo unspecified),0.9%,9.9%,-16.9%,8.0%,0.0%,22.4%
O=C(N/N=C\C=C\c1ccco1)c1cc(-c2ccc3ccccc3c2)n[nH]1,4.9%,-6.5%,39.8µM*,-4.0%,-7.0%,i
COc1cc(Nc2c3c(nc4ccccc24)CCC3)cc(OC)c1OC,-3.6%,7.5%,21.6%,43.7%,u,i
CCOc1ccc(C(C(=O)NC2CCCC2)N(Cc2ccccc2)C(=O)c2nsc(Cl)c2Cl)cc1 (stereo unspecified),-5.7%,-4.1%,-10.5%,-6.7%,10µM*,-18.5%
CCN=c1scc(-c2ccccc2)n1/N=C/c1ccccn1,-16.2%,3.8%,x,4.0%,3.16µM*,-23.8%
COc1ccc(Cl)cc1C(=O)NNC(=S)NC(=O)c1cc(-c2ccc(Cl)cc2)nc2ccccc12,10.0%,-13.5%,50.1µM*,25.8%,-0.3%,i
Cc1ccc(NC(=O)CN2C(=O)NC(c3ccc(Cl)cc3)C3=C2COC3=O)cc1 (stereo unspecified),x,x,11.2µM*,x,x,x
COc1ccc(-c2nc(S(=O)(=O)c3ccc4c(c3)OCCO4)c(N3CCN(C)CC3)o2)cc1,x,x,35.5µM*,x,x,x
O=C(NCCCN1CCOCC1)c1ccc(-c2ccc(N3CCCCCC3)nc2)cc1,x,x,-19.6%,x,x,x
COc1cc(C)c(S(=O)(=O)NC2CC(C)(C)NC(C)(C)C2)cc1C,-4.5%,1.6%,-15.3%,0.8%,u,3.2%
OCC1(CNCc2cccnc2)C[C@@H](O)[C@@H](O)C1 (stereo partly specified),x,x,20µM*,x,x,x
COC(=O)c1sc(=S)sc1C(=O)OC,-0.5%,-1.2%,44.7µM*,0.5%,24.2%,-27.6%[57.5 µM]
O=C(O)c1ccccc1Nc1cc(Cl)c2nonc2c1[N+](=O)[O-],1.9%,-6.2%,u,-4.1%,0.6%,-9.4%
O=C1CCSc2ccc(C(=O)NNC(=S)NCc3ccccc3)cc2N1,x,x,13.9%,x,x,x
CC(C)Nc1ccc(Nc2ccnc3cc4ccccc4cc23)cc1,-13.4%,-5.7%,u,-23.4%,3.16µM*,i
N#Cc1nc(-c2cccc3ccccc23)oc1NCc1ccc(F)cc1,x,x,-16.5%,x,x,x
SMILES,Glioma ERSR ind,GLP1R ag,12-LOX inh,GLS inhibitor,GLP1R inv ag,PTHR1 agonist
COc1ccc(C(=O)Nn2c(SCc3cccc([N+](=O)[O-])c3)nc3ccccc3c2=O)cc1,-9.9%,-16.8%,-11.3%,17.1%,5.62µM*,-20.4%
CCN(Cc1ccc2c(c1)OCCO2)S(=O)(=O)c1cnn(C)c1,x,x,2.3%,x,x,x
O=C(Nc1ccccn1)c1cc(-c2ccc(Cl)s2)nc2ccccc12,-0.4%,-2.5%,2.4%,-1.0%,u,i
N/C(=C/C(=O)c1ccccc1O)C(F)(F)F,-2.3%,1.6%,x,-3.7%,11.1%,i
O=C(Cn1ncc2ccccc2c1=O)NC1CCCCC1,x,x,-22.2%,x,x,x
Fc1ccccc1NC(=S)NCCc1ccc(Cl)cc1,8.2%,4.2%,39.8µM*,-2.0%,u,-21.4%
CCc1cccc(NC(=O)CN(C)Cc2ccc(C(F)(F)F)cc2)c1,x,x,-23.9%,x,x,x
Cn1ccnc1CN1C(=O)CO[C@H]2CN(CCCc3ccccc3)C[C@H]21,x,x,20.3%[176 µM],x,x,x
O=C(NC(=S)Nn1cnnc1)c1ccc(F)cc1Cl,-2.5%,-2.7%,15.8µM*,-21.2%,14.4%,i
CCCc1noc(-c2ccn3c(CNC(=O)c4ccccc4Cl)nnc3c2)n1,x,x,39.8µM*,x,x,x
CC(=O)Nc1ccc(NC(=O)Cn2cnc3c(cnn3C(C)(C)C)c2=O)cc1,-0.7%,28.4%,128.4%,-0.6%,15.6%,7.1%[57.5 µM]
CNC(=O)c1cc2cc(-c3c(C)noc3C)nc(-c3ccccc3C)c2o1,x,x,22.7%[176 µM],x,x,x
CCOC(=O)N1CCN(c2ccccc2OC)CC1,-3.5%,-0.7%,148.8%,4.9%,18.8%,-19.2%
CC(C)c1nnc(NC(=O)C2CCN(C(=O)Nc3ccc(Cl)cc3)CC2)s1,3.1%,14.1%,-28.5%,10.1%,3.98µM*,i
CC(c1nc2ccccc2[nH]1)n1c(=O)c(-c2ccco2)nc2ccccc21 (stereo unspecified),x,x,12.6µM*,x,-13.3%,i
CCN(CC)CCN(C(=O)c1ccc2ccccc2c1)c1nc2ccc(OC)cc2s1,-2.5%,-3.3%,u,14.4%,-22.0%,-12.7%
COc1ccc(NC(=O)CSc2nc3c(cnn3-c3ccc(C)c(C)c3)c(=O)[nH]2)cc1,x,x,-22.7%,x,x,x
COc1ccccc1CNc1nc(-c2ccc3c(c2)OCO3)nc2ccccc12,-1.7%,x,u,x,x,x
Cc1ccc2nc(-c3ccncc3)c(NC3CCCC3)n2c1,0.1%,4.1%,-3.5%,13.3%,u,11.7%
CC1(C)CC2CC(C)(CN2S(=O)(=O)c2ccc(C(=O)Nc3ccc(S(=O)(=O)N4CCOCC4)cc3)cc2)C1 (stereo unspecified),-3.6%,0.6%,-15.9%,-0.9%,11.2µM*,-35.5%
Clc1ccc(CNC2CCN(Cc3ccccc3)CC2)cc1,-3.2%,2.6%,8.91µM*,2.3%,-42.0%,-26.2%
CCCCCCCCS(=O)CCCl (stereo unspecified),x,x,-21.7%,x,x,x
